Results published in the supplement of paper PMC3724861.
Only a selection was taken, and hits are over-represented in it overall. No count for the full screen is at hand. A number with no mark means an inactive call.

tested on: T1, Caupolican (Caup) homeodomain DNA-binding domain; assay: PBM E-score (8-mer, recovered from the published 9-mer minima) (E-score (dimensionless, -0.5 to 0.5)); Drosophila protein; higher = stronger relative binding preference, active = 0.31 or more
T1 sequence: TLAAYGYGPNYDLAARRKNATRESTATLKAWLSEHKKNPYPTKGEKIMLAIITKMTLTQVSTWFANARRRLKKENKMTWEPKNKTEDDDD
Procedure, shortened: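 Caup's homeodomain DNA-binding domain (residues 214-303) was produced by in vitro transcription and translation and applied at 100 nM to custom-designed protein binding microarrays. Each value is an enrichment score giving relative binding preference for a short DNA word; higher means stronger. Published 9-mer scores were the minimum of their two constituent 8-mer scores, and the 8-mer values were recovered from those minima. A cutoff of 0.31 marks candidate binding sequences.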

| Sequence | PBM E-score |
| --- | --- |
| AGATTGGC | -0.0959 |
| ACTCAGCA | 0.0319 |
| AACAACTC | 0.167 |
| AAGTCGTG | 0.0196 |
| CCATATCA | 0.0253 |
| ACAACCAG | 0.249 |
| AACAACTA | ≥ 0.319 (active) |
| ACTGATCC | 0.062 |
| ATATGAAT | 0.107 |
| GCTTGTAC | 0.38 (active) |
| TATGTACA | 0.427 (active) |
| TTACACAA | 0.311 (active) |
| ATCCAATC | 0.102 |
| CAAGACTA | 0.107 |
| AGCCATAA | 0.0213 |
| ACAAGGAT | 0.315 (active) |
| GACTACAC | 0.33 (active) |
| AACATTGG | 0.159 |
| GGGACAAC | 0.178 |
| TACCTTGA | 0.0541 |
| ACAACAAA | 0.323 (active) |
| TAACTTCA | 0.137 |
| CTTTGTAC | 0.229 |
| AATTTGGA | 0.0747 |
| CAGAACAC | 0.215 |
| TGCGCTAA | 0.0295 |

| Sequence | PBM E-score |
| --- | --- |
| CGCCCATA | -0.126 |
| AGCGTCCA | -0.0936 |
| GGAGTTAC | 0.0415 |
| ACATAACT | 0.291 |
| ATGTAACG | 0.347 (active) |
| ATGTAGGC | 0.12 |
| CTTACACA | 0.201 |
| GCGGGTAA | -0.02 |
| CAACCTGG | 0.0642 |
| CAACAAGC | 0.202 |
| CGCCTAAA | -0.117 |
| ACTCAAGA | -0.0159 |
| GCTTACAA | 0.22 |
| CTGACACA | 0.2 |
| AATGTTTC | 0.143 |
| ACAGTAAA | 0.124 |
| ATCTACAT | 0.29 |
| AGAACGCC | -0.114 |
| GAACATCC | 0.295 |
| TACAAGCA | ≥ 0.384 (active) |
| ATCCTCCG | -0.0647 |
| CACAAGAC | 0.0913 |
| AGTTTCCA | 0.0163 |
| AAGGATGT | 0.185 |
| CTGTCCCC | -0.0725 |
| AGTACAAC | 0.275 |

| Sequence | PBM E-score |
| --- | --- |
| CGGTCTTA | -0.00157 |
| TGACAAAA | 0.186 |
| AGCGTAGC | -0.111 |
| CATGTAGC | 0.332 (active) |
| AACATCAG | 0.231 |
| GCATTACA | 0.267 |
| ATTTACAC | 0.259 |
| CAGGGGTA | -0.133 |
| AGAACATC | 0.235 |
| ATTGTTAA | 0.21 |
| GTCATTTA | 0.184 |
| TATAACAA | 0.306 |
| CCTGTCAA | 0.172 |
| ATTATACA | 0.254 |
| CATGTATC | 0.408 (active) |
| ACGTACAA | 0.288 |
| CCTCTACG | -0.0999 |
| GACAAGTA | 0.355 (active) |
| GTTACAAC | 0.303 |
| CCATGAAC | 0.0647 |
| CTACAAAA | 0.123 |
| ATGGTGTC | 0.142 |
| ACATGTGC | 0.351 (active) |
| TAAACATA | ≥ 0.367 (active) |
| CTGTGTAA | 0.294 |
| ATCGTACC | -0.0488 |

| Sequence | PBM E-score |
| --- | --- |
| ACTTGTTA | 0.368 (active) |
| ACATGAAA | 0.314 (active) |
| GCACAACA | 0.211 |
| CAATACAA | 0.261 |
| AATGACAA | 0.346 (active) |
| GATTAACA | 0.292 |
| AAACATTA | 0.233 |
| ATGTATCA | 0.321 (active) |
| CACATATA | 0.251 |
| ACCCCGAA | -0.106 |
| GTTGTATA | 0.347 (active) |
| ACTTGTCC | 0.237 |
| CATGTAAG | 0.395 (active) |
| AGCTGGTG | -0.0997 |
| CGATTACG | 0.101 |
| ACATGTGA | 0.312 (active) |
| CACGAACA | 0.27 |
| GCACGTCC | -0.0893 |
| CGAATCTC | 0.0162 |
| CCTGTAAA | 0.131 |
| CTTGCGCA | -0.0025 |
| CGACTATC | -0.0393 |
| ACGTACAG | 0.103 |
| GTTAACAA | 0.296 |
| ACCTAGAA | 0.08 |
| CTGTCGTA | 0.124 |

| Sequence | PBM E-score |
| --- | --- |
| CAACTACA | 0.287 |
| CAGTTAAC | -0.00501 |
| AGATACAA | 0.296 |
| AACACATT | 0.264 |
| GGCAAGTA | 0.101 |
| AGCTGAGG | -0.169 |
| AGTACAAT | 0.292 |
| AATACAAC | 0.305 |
| CCAGTGGA | -0.117 |
| ACTTGTAC | 0.407 (active) |
| AAGTAATA | 0.134 |
| AGAACAAT | 0.21 |
| ACTAGAAG | 0.00911 |
| AAGAACAA | 0.259 |
| ATGACACA | 0.259 |
| CAGCCTCC | -0.292 |
| TGCATGCA | 0.0646 |
| ATGTTGAC | 0.322 (active) |
| GGCTTGCA | -0.0355 |
| CACTACAA | 0.266 |
| ATACACAG | 0.193 |
| CCAGAGAG | -0.172 |
| CCATCCCC | -0.241 |
| ATGTTACC | 0.331 (active) |
| CCATCAGA | -0.105 |
| CGTTTGCC | -0.0961 |

| Sequence | PBM E-score |
| --- | --- |
| ACATGCAA | 0.323 (active) |
| GCATGATA | 0.159 |
| ATTGCCCG | -0.0341 |
| AACATTTA | 0.275 |
| AGTTGGTG | -0.0391 |
| AACACGGT | 0.351 (active) |
| AGACAACA | 0.349 (active) |
| GCAAGCAA | -0.0127 |
| CATGTCAC | 0.446 (active) |
| CGTGTTAC | 0.282 |
| ACCGCACA | -0.00685 |
| ATTGGGAG | -0.0672 |
| AAATACAC | 0.312 (active) |
| CCAAGTAA | 0.0669 |
| GTACTAAA | 0.229 |
| CCGAAATC | -0.0715 |
| CGGTAGGA | -0.0619 |
| ATGTGTAC | 0.348 (active) |
| CGATGTCC | 0.143 |
| AAGAGTGC | 0.0487 |
| CCAGACAC | 0.05 |
